Source: the supplement of paper PMC10849652
Of roughly 7,900 targets only a part is listed; those with a hit were picked by preference. About 0.6% of all pairs of compound and target were hits.

compound: CC1=C(C2=C(C=C1)C(=O)C3=CC=CC=C3N2CCCN)C; test: log2 fold change, soluble protein after heating vs DMSO (PISA); higher = thermal stabilisation; K562 cells, 10 uM, 30 min; active = over 0.2 and 3.5 SD of the protein, either way, in both replicates (recomputed)
In short: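 K562 cells (2×10^6 cells/mL) were treated with 10 μM compound for 30 min, and aliquots were heated for 3 min over 48°C-58°C. Pooled aliquots were extracted in PBS with 0.5% NP-40 at 4°C, and the supernatant after 21,000xg for 90 min was measured by TMTpro 16plex LC-MS/MS with channel sums equalised. Reported thermal stability, relative to control samples and from duplicates, is a log2 fold change.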

UniProt Q96Q15, sequence (Q96Q15 whole entry, looked up): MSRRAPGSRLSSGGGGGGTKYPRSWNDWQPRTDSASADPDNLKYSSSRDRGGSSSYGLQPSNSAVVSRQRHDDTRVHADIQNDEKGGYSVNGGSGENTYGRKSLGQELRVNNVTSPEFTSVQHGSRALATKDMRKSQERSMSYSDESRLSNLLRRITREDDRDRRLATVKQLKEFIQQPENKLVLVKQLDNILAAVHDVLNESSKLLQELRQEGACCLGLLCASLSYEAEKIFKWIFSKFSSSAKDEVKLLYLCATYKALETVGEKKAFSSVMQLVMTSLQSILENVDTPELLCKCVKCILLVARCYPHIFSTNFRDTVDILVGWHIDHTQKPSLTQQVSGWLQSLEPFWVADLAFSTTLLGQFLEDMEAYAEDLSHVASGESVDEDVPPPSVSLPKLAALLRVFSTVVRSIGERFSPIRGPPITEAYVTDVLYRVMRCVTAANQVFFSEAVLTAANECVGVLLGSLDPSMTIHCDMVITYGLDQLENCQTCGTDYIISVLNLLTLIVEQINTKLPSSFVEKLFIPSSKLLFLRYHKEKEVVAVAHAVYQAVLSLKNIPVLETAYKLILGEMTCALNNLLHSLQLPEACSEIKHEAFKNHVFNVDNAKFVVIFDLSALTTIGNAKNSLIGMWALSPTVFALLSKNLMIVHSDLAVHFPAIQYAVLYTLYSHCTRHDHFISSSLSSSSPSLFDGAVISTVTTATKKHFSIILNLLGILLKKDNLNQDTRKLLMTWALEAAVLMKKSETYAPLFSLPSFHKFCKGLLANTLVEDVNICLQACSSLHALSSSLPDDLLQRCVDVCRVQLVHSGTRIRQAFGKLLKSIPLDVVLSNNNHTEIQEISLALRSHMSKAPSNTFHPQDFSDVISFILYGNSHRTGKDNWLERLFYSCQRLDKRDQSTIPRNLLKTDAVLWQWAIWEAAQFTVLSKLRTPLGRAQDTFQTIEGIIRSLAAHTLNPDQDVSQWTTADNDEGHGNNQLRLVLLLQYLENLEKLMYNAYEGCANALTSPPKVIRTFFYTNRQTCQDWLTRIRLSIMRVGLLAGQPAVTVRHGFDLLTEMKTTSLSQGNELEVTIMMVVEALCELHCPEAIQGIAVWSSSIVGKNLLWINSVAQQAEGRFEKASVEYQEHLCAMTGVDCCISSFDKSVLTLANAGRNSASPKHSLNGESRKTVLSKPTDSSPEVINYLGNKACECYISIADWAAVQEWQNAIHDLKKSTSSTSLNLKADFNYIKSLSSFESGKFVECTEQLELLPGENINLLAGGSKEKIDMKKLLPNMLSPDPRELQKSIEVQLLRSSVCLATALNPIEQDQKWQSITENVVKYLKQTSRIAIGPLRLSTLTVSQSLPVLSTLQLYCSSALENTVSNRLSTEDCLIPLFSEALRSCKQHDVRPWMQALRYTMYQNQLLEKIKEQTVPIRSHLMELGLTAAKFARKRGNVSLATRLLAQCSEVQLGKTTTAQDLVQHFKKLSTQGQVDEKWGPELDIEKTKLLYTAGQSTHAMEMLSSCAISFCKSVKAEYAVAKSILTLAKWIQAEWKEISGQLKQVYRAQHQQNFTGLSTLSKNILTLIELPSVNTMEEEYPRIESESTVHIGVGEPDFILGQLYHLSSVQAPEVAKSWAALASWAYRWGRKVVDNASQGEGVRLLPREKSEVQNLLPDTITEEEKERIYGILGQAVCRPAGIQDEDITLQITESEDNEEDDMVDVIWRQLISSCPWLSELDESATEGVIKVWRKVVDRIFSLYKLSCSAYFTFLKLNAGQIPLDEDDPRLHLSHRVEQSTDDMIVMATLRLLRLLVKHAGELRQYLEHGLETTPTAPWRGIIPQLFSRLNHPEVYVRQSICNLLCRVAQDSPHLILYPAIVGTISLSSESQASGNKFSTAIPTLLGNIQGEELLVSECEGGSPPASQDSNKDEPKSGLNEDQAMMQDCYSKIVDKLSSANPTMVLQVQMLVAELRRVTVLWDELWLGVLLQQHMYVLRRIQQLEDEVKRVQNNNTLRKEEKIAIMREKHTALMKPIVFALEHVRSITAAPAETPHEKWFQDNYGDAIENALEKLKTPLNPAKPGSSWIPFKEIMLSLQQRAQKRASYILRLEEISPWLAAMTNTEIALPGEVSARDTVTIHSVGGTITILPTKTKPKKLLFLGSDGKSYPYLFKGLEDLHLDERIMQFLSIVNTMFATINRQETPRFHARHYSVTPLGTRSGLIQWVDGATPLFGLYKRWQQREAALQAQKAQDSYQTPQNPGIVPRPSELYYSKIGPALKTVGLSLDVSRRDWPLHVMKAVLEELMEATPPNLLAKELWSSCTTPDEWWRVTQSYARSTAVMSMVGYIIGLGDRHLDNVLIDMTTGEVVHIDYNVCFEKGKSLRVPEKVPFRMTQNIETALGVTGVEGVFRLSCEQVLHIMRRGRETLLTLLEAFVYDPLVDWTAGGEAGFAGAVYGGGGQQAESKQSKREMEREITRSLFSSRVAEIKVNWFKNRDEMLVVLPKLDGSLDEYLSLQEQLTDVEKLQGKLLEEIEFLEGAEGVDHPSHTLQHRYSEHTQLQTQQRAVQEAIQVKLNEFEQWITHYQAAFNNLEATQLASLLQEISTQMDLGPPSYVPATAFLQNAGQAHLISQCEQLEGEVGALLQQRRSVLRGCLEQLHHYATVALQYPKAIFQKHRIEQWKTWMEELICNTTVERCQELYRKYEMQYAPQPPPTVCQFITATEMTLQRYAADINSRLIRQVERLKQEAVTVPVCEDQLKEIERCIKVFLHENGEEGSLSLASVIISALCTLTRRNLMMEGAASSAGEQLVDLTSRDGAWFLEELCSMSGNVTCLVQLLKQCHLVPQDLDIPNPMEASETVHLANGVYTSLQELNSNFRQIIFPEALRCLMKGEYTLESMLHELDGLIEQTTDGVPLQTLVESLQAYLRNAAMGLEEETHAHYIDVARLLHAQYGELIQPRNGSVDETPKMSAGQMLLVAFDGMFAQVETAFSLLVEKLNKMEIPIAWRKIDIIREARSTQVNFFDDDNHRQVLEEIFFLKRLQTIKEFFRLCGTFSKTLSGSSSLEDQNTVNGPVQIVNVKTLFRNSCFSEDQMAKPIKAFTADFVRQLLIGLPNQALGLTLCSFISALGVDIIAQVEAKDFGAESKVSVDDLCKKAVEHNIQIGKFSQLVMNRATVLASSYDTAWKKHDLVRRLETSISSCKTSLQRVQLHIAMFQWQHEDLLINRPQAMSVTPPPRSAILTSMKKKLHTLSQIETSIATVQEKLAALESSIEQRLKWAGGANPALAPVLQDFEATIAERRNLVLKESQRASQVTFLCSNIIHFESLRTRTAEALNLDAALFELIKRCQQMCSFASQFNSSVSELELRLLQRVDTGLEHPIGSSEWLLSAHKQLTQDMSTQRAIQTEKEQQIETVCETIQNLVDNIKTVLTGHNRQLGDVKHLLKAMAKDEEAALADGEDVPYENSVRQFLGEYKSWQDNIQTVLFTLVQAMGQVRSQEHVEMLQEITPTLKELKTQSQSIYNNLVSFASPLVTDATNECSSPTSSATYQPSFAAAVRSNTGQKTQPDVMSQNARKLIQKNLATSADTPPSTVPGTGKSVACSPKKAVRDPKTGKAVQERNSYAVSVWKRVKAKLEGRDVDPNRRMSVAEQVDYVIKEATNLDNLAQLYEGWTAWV
UniProt Q9NVC3, sequence (Q9NVC3 whole entry, looked up): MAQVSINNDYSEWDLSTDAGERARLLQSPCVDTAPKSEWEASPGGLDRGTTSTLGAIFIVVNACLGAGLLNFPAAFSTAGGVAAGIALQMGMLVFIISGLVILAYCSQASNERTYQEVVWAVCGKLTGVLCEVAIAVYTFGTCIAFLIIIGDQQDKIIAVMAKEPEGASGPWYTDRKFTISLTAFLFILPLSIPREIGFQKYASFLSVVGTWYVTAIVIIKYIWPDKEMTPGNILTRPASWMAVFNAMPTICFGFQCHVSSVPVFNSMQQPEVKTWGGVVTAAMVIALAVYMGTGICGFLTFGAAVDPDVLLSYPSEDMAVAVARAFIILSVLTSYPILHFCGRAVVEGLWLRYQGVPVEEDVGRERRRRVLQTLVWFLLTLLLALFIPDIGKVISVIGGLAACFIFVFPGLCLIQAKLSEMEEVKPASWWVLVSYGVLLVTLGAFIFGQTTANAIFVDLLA
UniProt Q9NZD8, sequence (Q9NZD8 whole entry, looked up): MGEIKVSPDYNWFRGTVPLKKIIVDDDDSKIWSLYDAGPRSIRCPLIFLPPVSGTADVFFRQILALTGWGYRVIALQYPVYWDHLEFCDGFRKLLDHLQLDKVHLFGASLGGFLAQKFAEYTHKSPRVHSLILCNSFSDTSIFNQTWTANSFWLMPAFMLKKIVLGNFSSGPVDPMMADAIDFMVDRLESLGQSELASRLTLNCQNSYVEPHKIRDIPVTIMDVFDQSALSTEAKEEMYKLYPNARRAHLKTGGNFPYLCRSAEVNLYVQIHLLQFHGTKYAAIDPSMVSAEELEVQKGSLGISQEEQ
UniProt P15907, sequence (P15907 whole entry, looked up): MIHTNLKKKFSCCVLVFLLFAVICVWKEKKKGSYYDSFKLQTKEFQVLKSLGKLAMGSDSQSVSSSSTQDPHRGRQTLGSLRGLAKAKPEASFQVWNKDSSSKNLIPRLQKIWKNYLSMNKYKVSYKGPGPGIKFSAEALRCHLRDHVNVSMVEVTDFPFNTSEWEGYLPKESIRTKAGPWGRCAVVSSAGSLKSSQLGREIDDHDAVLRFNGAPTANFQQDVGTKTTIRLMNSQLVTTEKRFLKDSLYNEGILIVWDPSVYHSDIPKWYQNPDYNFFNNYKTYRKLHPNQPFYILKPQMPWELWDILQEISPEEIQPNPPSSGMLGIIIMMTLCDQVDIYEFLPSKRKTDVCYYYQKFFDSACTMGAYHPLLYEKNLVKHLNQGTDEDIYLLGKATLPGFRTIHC
UniProt O75663, sequence (O75663 whole entry, looked up): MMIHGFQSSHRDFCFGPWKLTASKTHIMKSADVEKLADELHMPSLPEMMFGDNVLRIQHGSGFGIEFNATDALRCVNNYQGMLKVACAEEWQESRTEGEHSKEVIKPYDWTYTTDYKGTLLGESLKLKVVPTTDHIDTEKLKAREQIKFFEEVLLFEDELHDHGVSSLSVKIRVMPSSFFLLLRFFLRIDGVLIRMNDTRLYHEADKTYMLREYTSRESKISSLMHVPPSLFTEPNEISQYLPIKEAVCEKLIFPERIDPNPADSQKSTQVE

Question: Which log2 fold change does the source give for SPPL2B (UniProt Q8TCT7) here?
Answer: 0.02 (inactive)

Question: With STK4 (UniProt Q13043) as the target, how does the log2 fold change read?
Answer: 0.019 (inactive)

Question: With SMG1 (UniProt Q96Q15) as the target, how does the log2 fold change read?
Answer: 0.054 (inactive)

Question: Which log2 fold change does the source give for STK38L (UniProt Q9Y2H1) here?
Answer: -0.023 (inactive)

Question: How did the log2 fold change turn out when TGFBRAP1 (UniProt Q8WUH2) was run?
Answer: -0.017 (inactive)

Question: With SLC9A6 isoform 2 (UniProt Q92581) as the target, how does the log2 fold change read?
Answer: 0.023 (inactive)

Question: SLC35A1 (UniProt P78382) was tested. Which log2 fold change did it give?
Answer: 0.138 (inactive)

Question: With TFR2 (UniProt Q9UP52) as the target, how does the log2 fold change read?
Answer: -0.128 (inactive)

Question: With TERF2IP (UniProt Q9NYB0) as the target, how does the log2 fold change read?
Answer: -0.33 (active)

Question: How did the log2 fold change turn out when SUGP1 (UniProt Q8IWZ8) was run?
Answer: -0.003 (inactive)

Question: SURF1 (UniProt Q15526) was tested. Which log2 fold change did it give?
Answer: 0.098 (inactive)

Question: With STARD7 (UniProt Q9NQZ5) as the target, how does the log2 fold change read?
Answer: -0.003 (inactive)

Question: With STEAP3 isoform 2 (UniProt Q658P3) as the target, how does the log2 fold change read?
Answer: 0.044 (inactive)

Question: With ST6GAL1 (UniProt P15907) as the target, how does the log2 fold change read?
Answer: 0.011 (inactive)

Question: Which log2 fold change does the source give for SPIRE1 (UniProt Q08AE8) here?
Answer: 0.029 (inactive)

Question: With SLC27A1 (UniProt Q6PCB7) as the target, how does the log2 fold change read?
Answer: 0.04 (inactive)

Question: SPG21 (UniProt Q9NZD8) was tested. Which log2 fold change did it give?
Answer: 0.072 (inactive)

Question: How did the log2 fold change turn out when SRP72 (UniProt O76094) was run?
Answer: -0.547 (active)

Question: Which log2 fold change does the source give for SLC38A7 (UniProt Q9NVC3) here?
Answer: 0.007 (inactive)

Question: Which log2 fold change does the source give for SLK isoform 2 (UniProt Q9H2G2) here?
Answer: 0.073 (inactive)

Question: With TIPRL (UniProt O75663) as the target, how does the log2 fold change read?
Answer: 0.017 (inactive)

Question: STX17 (UniProt P56962) was tested. Which log2 fold change did it give?
Answer: 0.138 (inactive)

Question: Which log2 fold change does the source give for STIM1 (UniProt Q13586) here?
Answer: 0.067 (inactive)

Question: With SLC30A10 (UniProt Q6XR72) as the target, how does the log2 fold change read?
Answer: 0.12 (inactive)

Question: How did the log2 fold change turn out when STK25 (UniProt O00506) was run?
Answer: 0.08 (inactive)

Question: With SNUPN (UniProt O95149) as the target, how does the log2 fold change read?
Answer: -0.184 (inactive)

Question: For SLC7A6 (UniProt Q92536), which log2 fold change is on record?
Answer: -0.02 (inactive)

Question: For SMAD9 (UniProt O15198), which log2 fold change is on record?
Answer: 0.017 (inactive)

Question: TJP2 isoform 7 (UniProt Q9UDY2) was tested. Which log2 fold change did it give?
Answer: 0.05 (inactive)

Question: With SLC30A7 (UniProt Q8NEW0) as the target, how does the log2 fold change read?
Answer: 0.06 (inactive)

Question: STOM (UniProt P27105) was tested. Which log2 fold change did it give?
Answer: 0.039 (inactive)

Question: STAT5B (UniProt P51692) was tested. Which log2 fold change did it give?
Answer: -0.022 (inactive)

Question: How did the log2 fold change turn out when SPCS2 (UniProt Q15005) was run?
Answer: 0.002 (inactive)

Question: For SMAP2 (UniProt Q8WU79), which log2 fold change is on record?
Answer: 0.004 (inactive)

Question: TIAL1 isoform 2 (UniProt Q01085) was tested. Which log2 fold change did it give?
Answer: 0.238 (active)

Question: How did the log2 fold change turn out when STAT6 (UniProt P42226) was run?
Answer: -0.048 (inactive)

Question: Which log2 fold change does the source give for SLC6A6 (UniProt P31641) here?
Answer: -0.181 (inactive)

Question: SRSF2 (UniProt Q01130) was tested. Which log2 fold change did it give?
Answer: -0.02 (inactive)
